Screen size: about 200,000 compounds; about 860 (0.43%) were called active. What follows is part of a selection rich in actives, with near analogues and random picks from the rest. Unmarked numbers belong to inactive results. The call rests on the fitted dose curve; in most records, active means well fitted inhibition curve with a large enough effect; inconclusive means small, poorly fitted or top-dose-only effect; inactive means flat fitted curve, though single readings scatter.
Potency means the concentration at half of the fitted maximal effect.

This experiment deals with Cruzipain (Trypanosoma cruzi) (UniProt P25779). The experiment in a line: qHTS Assay for Promiscuous and Specific Inhibitors of Cruzain (with detergent). Further: nearly all actives have a fitted effect of over 40% in size. To be noted: purified cruzain, Z-FR-AMC fluorescence, 0.01% Triton. As to the method: Cruzain (3.4.22.51) is a cysteine protease from the tropical parasite Trypanosoma cruzi. Dual qHTS experiment was performed against the NCGC compound collection in order to 1) identify novel inhibitors of the enzyme and 2) profile the compound collection for promiscuous inhibitors operating via colloidal aggregation (by performing detergent-free and detergent-containing comparison screens). Cruzain was assayed by the use of fluorogenic coumarin-based substrate Z-FR-AMC: proteolytic cleavage releases AMC, whose fluorescence is measured at 360 nm excitation and 450 nm emission. Purified cruzain was supplied by the labs of Prof. James McKerrow and Brian Shoichet, UC San Francisco.
Cruzipain (Trypanosoma cruzi), sequence (P25779 123-467 limits assumed): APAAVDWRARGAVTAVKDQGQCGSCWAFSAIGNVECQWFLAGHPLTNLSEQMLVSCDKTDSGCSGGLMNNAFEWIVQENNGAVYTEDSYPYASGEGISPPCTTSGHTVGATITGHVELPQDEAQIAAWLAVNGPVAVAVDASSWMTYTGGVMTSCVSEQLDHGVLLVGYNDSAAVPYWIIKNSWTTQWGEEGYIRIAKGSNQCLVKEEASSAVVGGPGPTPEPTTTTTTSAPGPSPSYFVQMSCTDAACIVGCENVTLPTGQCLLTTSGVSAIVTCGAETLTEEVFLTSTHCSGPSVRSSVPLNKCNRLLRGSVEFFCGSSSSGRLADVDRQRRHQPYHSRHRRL
This assay had 0.01% Triton X-100 concentration. See also releated assay "qHTS Assay for Promiscuous and Specific Inhibitors of Cruzain (without detergent)" with 0.00005% Triton X-100.
See following references for additional details:
Assay Provider: Shoichet, Brian; University of California, San Fancisco
Screening Center PI: Austin, C.P.
Screening Center: NIH Chemical Genomics Center [NCGC]
Buffer: 100 mM Sodium Acetate, pH 5.5, 5 mM DTT, Triton X-100 concentration: 0.01%.
Buffer in columns 3 and 4 as negative control (no enzyme).
Substrate solution: 2 uM final concentration of Z-FR-AMC (catalog number I-1160, Bachem) dispensed throughout the plate.
Enzyme: 1.5 nM Cruzain final concentration in columns 1, 2, 5-48. Column 1 is neutral (100% activity). Column 2 contained titration of covalent inhibitor K11777, starting concentration 1 mM, then 1:2 dilution in duplicate).
Three uL of enzyme or buffer were dispensed to 1536-well Greiner black solid bottom plates. Compounds and controls (23 nL) were transferred via Kalypsys PinTool. The plates were incubated for 15 min at room temperature, and then 1 uL of substrate solution was added to start the reaction. The plates were immediately transferred to and read 4 times every 30 seconds for 2 min on ViewLux High-throughput CCD imager (Perkin-Elmer) using 360 nm excitation and 450 nm emission fluorescence protocol. The fluorescence intensity difference between the third and the first time points (time lapse of 60 seconds) was used to compute reaction progress.
Take `c1ccc(CSc2nnc(-c3ccco3)c(-c3ccco3)n2)cc1`: the Potency is 14.1 µM (active). As for `O=C(NCC1CCCO1)/C(=C\c1ccco1)NC(=O)c1ccccc1` (stereo not given), the max response, negative = inhibition was -1.92%. The same measure, in the same setting: the figure for `O=S(=O)(NCCc1nnc2ccc(SCc3ccc(Cl)cc3Cl)nn12)c1ccccc1` is -7.61%; for `O=C(NCCCO)C(=O)Nc1c2c(nn1-c1ccc(F)cc1)CSC2` it is -6.19%.

On to `CCOc1cc(-c2nnc(SCC(=O)NC3CCCCC3)nc2-c2ccc(OC)c(OCC)c2)ccc1OC`, for which the max response, negative = inhibition is 0.915%. The same measure, in the same setting: the figure for `CC(=O)NC1=NN(C(C)=O)C(C)(CCS(=O)(=O)c2ccc(Cl)c(Cl)c2)S1` (stereo not given) is -3.08%; for `Cc1cccc(NC(=O)CSc2ncc(-c3ccccc3)[nH]2)c1C` it is -4.22%; for `CCN1CCN(C(c2ccc(C)cc2)c2c(O)cc(C)n(Cc3ccco3)c2=O)CC1` (stereo not given) it is 0.51%. The same measure, in the same setting: the figure for `COc1cccc(C(=O)NCC(=O)OCc2cc(=O)n3ccsc3n2)c1` is -1.65%; for `CC(=O)c1nn(-c2ccc(OC(F)(F)F)cc2)nc1Nc1ccccc1` it is 1.04%.

As for `Cc1ccc(-c2cc(C(=O)Oc3ccccc3Cl)no2)cc1C`, the max response, negative = inhibition is -5.97%.

For the compound `COc1cc(NC(=O)c2cc(C3CC3)nc3c2c(C)nn3-c2ccccc2)cc(OC)c1`, the max response, negative = inhibition was -4.38%. With `O=C(CCS(=O)(=O)c1ccc2c(c1)NC(=O)CO2)Nc1cccc(C(F)(F)F)c1`, the max response, negative = inhibition was -1.23%. Still for that read-out and setting: the figure for `CCOC(=O)c1cc2c(=O)n3ccccc3nc2n(Cc2ccco2)c1=NC(=O)c1ccc(F)cc1` is -23.1%; for `O=S(=O)(c1ccc2nc(NCc3ccccc3Cl)ccc2c1)N1CCCCC1` it is -1.7%. As to `Cc1ccc(-n2c(SCC(=O)Nc3ncc(Cl)cc3Cl)nc3ccccc32)cc1`, the max response, negative = inhibition was 0.0613%.

In the case of `CNc1nc(SC)nc(N(C#N)CC(=O)OC)n1`, the Potency is 17.8 µM (active). As for `CC(C)Oc1c(Br)cc(Br)cc1/C=N/NC(N)=S`, the Potency is 0.708 µM (active).

Take `CCn1cc2nc(SCc3cccc(F)c3)n(CCc3ccccc3)c(=O)c2n1`: the max response, negative = inhibition was -3.27%. The same measure, in the same setting: the figure for `COc1cc(NC(=O)Nc2ccc(C)cc2)cc([N+](=O)[O-])c1` is -3.61%.

In the case of `COc1ccc(CC(=O)NCCc2sc3nc(-c4ccc(OC)cc4)nn3c2C)cc1`, the max response, negative = inhibition was -3.58%. On the same count and under the same terms, the same measure for `COc1cc(OC)c(N(C)C(=O)c2cc3c(=O)oc4ccccc4c3s2)cc1Cl`: -0.489%. Same read-out and setting: the same measure for `Clc1ccccc1CSc1nncn2c1cc1occc12`: -2.67%. Still for that read-out and setting: the same measure for `CCN(CC)CCNc1ncnc2c1cnn2-c1cc(Cl)ccc1C`: 0.243%. As to `COc1ccc(Cn2c(C(=O)O)c(CNCc3cccc(OC)c3)c3ccc(C)cc32)cc1`, the max response, negative = inhibition is -10.4%. On to `CCOc1ccc(CNC(=O)C2CCCN(S(=O)(=O)N(CC)c3ccc(OCC)cc3)C2)cc1` (stereo not given), for which the max response, negative = inhibition was 3.48%. Consider `CN(c1ccc(C(=O)NCc2ccccn2)cc1)S(C)(=O)=O`, for which the max response, negative = inhibition was 1.59%. For `Cc1ccc(NC(=O)c2cc(S(=O)(=O)NCCC3=CCCCC3)ccc2F)cc1C`, the max response, negative = inhibition was 1.53%. As to `CC(=O)N1CCCc2cc(S(=O)(=O)N3CCC(C(=O)NC4CCCCC4)CC3)ccc21`, the max response, negative = inhibition is -0.0735%.

Regarding `COc1cccc(-c2nnc3n(CCc4ccccc4)c(=O)c4ccccc4n23)c1O`, the max response, negative = inhibition was -2.72%. Take `CCCCCn1c(CCNC(=O)c2ccc(F)cc2)nc2ccccc21`: the Potency was 4.47 µM (active).

For the compound `Cc1ccc(C)c(Cn2c(CCCNC(=O)C3CCCCC3)nc3ccccc32)c1`, the max response, negative = inhibition is -3.31%. On to `CCOc1ccc(N(C)S(=O)(=O)c2cc(-c3cnc(C)o3)ccc2OC)cc1`, for which the max response, negative = inhibition was -8.69%. Consider `COc1ccccc1CNc1ccc(-c2nc(-c3ccccc3C)no2)cc1[N+](=O)[O-]`, for which the max response, negative = inhibition was -3.81%. Same read-out and setting: the figure for `COC(=O)c1ccccc1NC(=O)c1cc(-c2ccccc2O)no1` is -8.5%. In the case of `Cc1ccc(CSc2nc3ccsc3c(=O)n2CCC(C)C)cc1`, the max response, negative = inhibition is -1.1%.

Take `Cc1cc(C(=O)COC(=O)CNC(=O)c2ccc(F)cc2)c(C)n1Cc1ccco1`: the Potency was 14.1 µM (active). For the compound `CNC(=O)c1cc2c(ccc3ccccc32)oc1=N`, the Potency is 28.2 µM (active).

As for `CCOC(=O)c1c(C)[nH]c(CCC(=O)Nc2ccc(OC)c(OC)c2)c1C`, the max response, negative = inhibition was 2.38%. As to `CC(C)Nc1nc(N(c2ccccc2)c2ccccc2)nc(-n2ccnc2)n1`, the max response, negative = inhibition was 1.14%. Still for that read-out and setting: the figure for `O=C(C1COc2ccccc2O1)N(Cc1cccnc1)c1nc2c(F)cc(F)cc2s1` (stereo not given) is -3.06%; for `Cc1ccc(-c2noc(-c3nnn(-c4cccc(C(F)(F)F)c4)c3N)n2)cc1` it is 0.534%. Regarding `COCCNC(=O)COc1ccccc1C`, the max response, negative = inhibition is 1.74%. `O=C(COC(=O)[C@H](Cc1ccccc1)NC(=O)c1cccs1)Nc1cc(F)ccc1F`: the Potency was 20 µM (active). Take `COc1ccc(Cl)cc1NC(=O)COC(=O)C(CC(C)C)N1C(=O)C2CC=CCC2C1=O` (stereo not given): the Potency is 12.6 µM (active).

Values taken from PubChem BioAssay AID1478 (National Center for Advancing Translational Sciences (NCATS), 2009).
